Measurements from PubChem BioAssay AID1851 (National Center for Advancing Translational Sciences (NCATS), 2009).
About 4,000 (25%) of roughly 16,000 compounds were called active. Inconclusive results (about 26%) are left out. Calls follow the shape of the dose curve; as a rule, active = well fitted curve in the direction sought with a large enough effect; inconclusive = small, poorly fitted or top-dose-only effect, or effect the other way; inactive = no such curve, though single readings can be large or run the other way. These entries were drawn from the full list.

What follows are molecules tested against Cytochrome P450 2C9 (Homo sapiens) (UniProt P11712) (assay: Cytochrome panel assay with activity outcomes). Conditions: recombinant CYP, pro-luciferin dealkylation, luminescence, p450-cyp2c9; series mostly up to 57.1 µM; activity, negative = inhibition: at the top concentration.
% is scaled to controls: 0 for no effect and ±100 for the full control effect.

Cytochrome P450 2C9 (Homo sapiens), sequence (P11712 whole entry, looked up): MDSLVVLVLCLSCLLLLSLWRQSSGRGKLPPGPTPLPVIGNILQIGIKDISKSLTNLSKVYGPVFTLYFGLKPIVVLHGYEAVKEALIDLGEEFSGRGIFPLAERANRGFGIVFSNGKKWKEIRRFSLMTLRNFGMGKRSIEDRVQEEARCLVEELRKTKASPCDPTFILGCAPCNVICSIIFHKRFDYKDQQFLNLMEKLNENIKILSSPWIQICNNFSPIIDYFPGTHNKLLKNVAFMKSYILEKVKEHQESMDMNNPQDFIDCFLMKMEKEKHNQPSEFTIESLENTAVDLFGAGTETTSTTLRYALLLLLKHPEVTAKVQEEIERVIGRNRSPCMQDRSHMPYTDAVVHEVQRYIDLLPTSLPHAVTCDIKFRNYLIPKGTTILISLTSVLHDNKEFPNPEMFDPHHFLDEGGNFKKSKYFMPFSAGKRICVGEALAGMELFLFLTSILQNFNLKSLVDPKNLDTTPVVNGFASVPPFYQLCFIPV

Row | Structure (SMILES) | AC50 | activity, negative = inhibition
1 | CN(C)CCNC(=O)Cn1nc(-c2ccc(Cl)cc2)ccc1=O |  | 20.5% (inactive)
2 | O=C(CSc1nnc(-c2ccco2)n1-c1ccccc1)NCc1ccco1 |  | -27% (inactive)
3 | CCCn1nnnc1-c1cc(Cl)cc(Cl)c1 |  | -1.8% (inactive)
4 | CCN1C(=O)[C@H]2[C@H]3[C@H](O)[C@H](O)C/C(=N/OCC(C)C)[C@@H]3CC[C@@H]2C1=O |  | 28.3% [at 11.4 µM] (inactive)
5 | C=CCNS(=O)(=O)c1cccc2cc(C(=O)O)c(O)cc12 | 2.82 µM (active) | 
6 | O=S(=O)(c1ccc(F)cc1)n1ccc(-c2cnc(-c3ccccc3)s2)n1 | 7.94 µM (active) | 
7 | CC(=O)OC[C@@H]1O[C@H](C/C=N\O[C@@H](C)CN2CCCc3nc(C)c(C)cc32)C=C[C@@H]1OC(C)=O |  | -0.762% [at 11.4 µM] (inactive)
8 | O=C(O)COc1ccc(OCCNC[C@@H](O)COc2ccccc2)cc1 |  | 21.8% (inactive)
9 | O=S(=O)(c1ccccc1)N1CCC2(CCCN(Cc3nccs3)C2)CC1 |  | 13.6% (inactive)
10 | CNc1ncnc2c1ncn2[C@@H]1O[C@@H](CO)[C@H](O)[C@@H]1O |  | -1.43% (inactive)
11 | O=c1c2ccccc2nc2n1CC/C2=C\c1ccccc1[N+](=O)[O-] | 5.01 µM (active) | 
12 | CCOc1c2ccc(C(=O)NCCCCc3ccccc3)cc2nn1CC | 11.2 µM (active) | 
13 | NCC[C@H](O)C(=O)N[C@H]1C[C@@H](N)[C@@H](O[C@H]2O[C@@H](CN)[C@@H](O)[C@@H](O)[C@@H]2O)[C@@H](O)[C@@H]1O[C@H]1O[C@@H](CO)[C@@H](O)[C@@H](N)[C@@H]1O |  | 3.41% [at 25.6 µM] (inactive)
14 | NC(=O)[C@H]1CC2(CC(c3cccc(NC(=O)c4ccccc4)c3)=NO2)CN1C(=O)[C@H]1CCC(=O)N1 (stereo partly specified) |  | -2.82% (inactive)
15 | CCCC[C@@H]1C[C@H]1C(NC(=O)Cc1ccccc1)c1ccc(-c2ccccc2)cc1 (stereo partly specified) |  | -22.7% (inactive)
16 | CC(C)C[C@H](NC(=O)[C@@H]1O[C@H]1C(=O)O)C(=O)NCCCCN=C(N)N |  | 21.6% (inactive)
17 | NC(N)=NC(N)=Nc1ccc(S(N)(=O)=O)cc1 |  | -4.01% [at 11.4 µM] (inactive)
18 | CCOc1ccc2[nH]c(=O)c(CN(CCc3ccccc3)C(=O)N3CCOCC3)cc2c1 | 7.08 µM (active) | 
19 | CCOc1ccc(OCC)c(-c2c(=O)n(OCc3ccccc3C(=O)OC)c3ccccc3[n+]2[O-])c1 | 14.1 µM (active) | 
20 | O=C(Oc1ccccc1)N1CCC[C@@]2(CCN(c3ncccn3)C2)C1 | 10 µM (active) | 
21 | Cc1ccccc1Oc1ncnc2sccc12 |  | 8.31% (inactive)

Row | Structure (SMILES) | AC50 | activity, negative = inhibition
22 | COc1ccccc1-c1nccc(NC2CCNCC2)n1 |  | 3.9% [at 2.29 µM] (inactive)
23 | CCOc1ccc(-c2nnc(-c3ccncc3)o2)cc1 | 12.6 µM (active) | 
24 | Cc1onc(-c2c(Cl)cccc2Cl)c1C(=O)Nc1ccc2c(c1)OCO2 | 1.41 µM (active) | 
25 | NC(N)=NC(N)=Nc1ccccc1 (tested in a mixture with another compound) |  | -12.4% [at 11.4 µM] (inactive)
26 | CC(C)C12CN3CC(C(C)C)(CN(C1)C3c1ccco1)C2=O (stereo unspecified) |  | -18.4% (inactive)
27 | CC(C)NC(=O)N1CCC2(CC1)CCN(C(=O)c1cccn1C)CC2 |  | 23.2% (inactive)
28 | Cc1ccc(S(=O)(=O)NNc2ccccc2)cc1 | 8.91 µM (active) | 
29 | CC(C)(C)c1ccc(NS(=O)(=O)c2ccc(N)cc2)cc1 |  | -10.7% [at 11.4 µM] (inactive)
30 | O=c1cc(-c2ccccc2)[nH]c2nc(Cl)ccc12 |  | -2.02% (inactive)
31 | COc1ccc2c(c1OC)C(=O)O[C@@H]2[C@H]1c2c(cc3c(c2OC)OCO3)CCN1C | 0.126 µM (active) | 
32 | O=C(c1ccncc1)N1CCC2(CCCN(C(c3ccccc3)c3ccccc3)C2)CC1 | 5.01 µM (active) | 
33 | Cc1ccccc1CNc1ncnc2c1ncn2[C@@H]1O[C@@H](CO)[C@H](O)[C@@H]1O |  | 5.73% (inactive)
34 | COC(=O)[C@@H]1C[C@H]1[C@@H](NC(=O)c1cc(C)nn1C)c1ccccc1 |  | -53.8% (inactive)
35 | COc1ccccc1-c1cc(-n2ccnc2)ncn1 |  | -8.14% [at 2.29 µM] (inactive)
36 | NC(=O)c1ccccc1-c1nc(-n2ccnc2)c2ccccc2n1 |  | 8.72% [at 2.29 µM] (inactive)
37 | C[C@@H](c1ccccc1)N1C(=O)[C@H]2[C@@H]3[C@H](O)[C@H](O)CC(=O)[C@H]3CC[C@H]2C1=O |  | -15.7% [at 11.4 µM] (inactive)
38 | Cc1ccc(NC2c3ncccc3C(=O)N2Cc2ccc(F)cc2)cc1 (stereo unspecified) | 15.8 µM (active) | 
39 | CCCCC#Cc1ccccc1CC(=O)Nc1ccccc1 | 2.51 µM (active) | 
40 | CCOC(=O)C1=C(C)N=C2SC(C(=O)OC)=CC(=O)N2C1c1ccc(F)cc1 (stereo unspecified) | 7.08 µM (active) | 
41 | COc1ccc(CN2C(=O)CN(C3CCCCCC3)C(=O)C2c2ccc(OC)c(OC)c2)cc1 (stereo unspecified) | 11.2 µM (active) | 
42 | CCOC(=O)c1cc(-c2ccccc2)sc1NC(=O)c1ccc(OC)cc1 | 11.2 µM (active) | 

Row | Structure (SMILES) | AC50 | activity, negative = inhibition
43 | CCOc1ccc(NC(=O)c2ccc(OC)cc2)cc1 |  | -18.5% (inactive)
44 | Cn1nc(C(F)(F)F)c(/C=N/OC(=O)c2ccccc2Cl)c1SCc1ccc(Cl)cc1 | 3.98 µM (active) | 
45 | Cc1ccccc1OCC(=O)N/N=C1\CCOc2c(C)cccc21 |  | -0.88% (inactive)
46 | c1ccc(CCSc2nccn2-c2ccccc2)cc1 | 15.8 µM (active) | 
47 | O=C1[C@H]2[C@H]3[C@H](O)[C@H](O)C/C(=N/OC[C@@H](O)COCc4ccco4)[C@H]3CC[C@@H]2C(=O)N1C[C@@H]1CCCO1 |  | 7.75% [at 11.4 µM] (inactive)
48 | C[N@+]1(CCC(=O)c2ccccc2)CC[C@H]2CC[C@H](C2)C1 |  | 8.55% [at 11.4 µM] (inactive)
49 | O=C1CCCCCC1C1(O)C(=O)Nc2ccc(Br)cc21 (stereo unspecified) |  | -11.1% (inactive)
50 | CN1CCC2(CC1)C1CN(C)CC=C1C(C#N)=C(N)C2(C#N)C#N (stereo unspecified) |  | -21.5% (inactive)
51 | O=C(O)CONC(=O)c1cc(OCC(F)(F)F)ccc1OCC(F)(F)F |  | 4.3% (inactive)
52 | Nc1nc2c(c(=O)[nH]1)CN(c1ccc(S(N)(=O)=O)cc1)CN2 |  | 7.1% [at 11.4 µM] (inactive)
53 | CO[C@H]1COC(=O)C/C=C\[C@H](C)[C@@H](OC)COC(=O)[C@H](Cc2ccccc2)NC(=O)C/C=C\[C@@H]1C |  | -2.12% [at 11.4 µM] (inactive)
54 | Cc1ccc(S(=O)(=O)O[C@H]2C[C@@H](C(C)(C)C)CC[C@@H]2c2ccccc2)cc1 |  | 5.88% [at 11.4 µM] (inactive)
55 | Cc1n[nH]c(=O)[nH]c1=O |  | -0.473% [at 25.6 µM] (inactive)
56 | COc1ccccc1CN1CCC2(CC1)CCN(C(=O)c1c(C)noc1C)CC2 |  | -3.96% (inactive)
57 | COC(=O)N1CCC2(CC1)CCN(c1ccccn1)CC2 |  | -3.68% (inactive)
58 | CN1CCc2[nH]nc(-c3n[nH]c4c3CN(C)CC4)c2C1 |  | 3.89% [at 11.4 µM] (inactive)
59 | CCOc1cc(S(=O)(=O)N(Cc2ccccc2)Cc2ccccc2)c(OCC)cc1-n1cnnn1 | 7.94 µM (active) | 
60 | CCCC[C@@H]1CN2[C@H](c3ccc(Br)cc3)[C@@H](C)CC[C@H]2C(=O)O1 |  | -13.2% [at 11.4 µM] (inactive)
61 | CCCCn1c(SCc2c(C)noc2C)nc2cc(S(N)(=O)=O)ccc21 | 10 µM (active) | 
